In PubChem BioAssay (Tox21):
Results filed as inconclusive are left out. Calls of active or inactive are those of the source. The call rests on the fitted dose curve; in most records, active means well fitted curve in the direction sought with a large enough effect in the repeat runs; inconclusive means weak or mixed curves; inactive means no such curve, though single readings can be large; an effect the other way counts as inactive or inconclusive.

Assays:
[1] = qHTS assay to identify small molecule agonists of the RXR signaling pathway - cell viability counter screen (AID 1159529);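 further: HEK 293T cells carrying an RXR-alpha UAS beta-lactamase reporter; nearly all actives have a fitted effect of over 50% in size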
Procedure, shortened: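 Tox21 10K compounds were tested for cytotoxicity against GeneBLAzer RXR-alpha HEK 293T cells grown in 2% charcoal-stripped FBS. Exposure lasted 16 hr at 37 C, 5% CO2; viability read by CellTiter-Glo luminescence.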

[2] = qHTS assay to identify small molecule antagonists of the retinoid acid receptor (RAR) signaling pathway - cell viability counter screen (AID 1159551); further: nearly all actives have a fitted effect of over 35% in size
Procedure, shortened: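 C3RL4 RARE-luciferase cells, 1,000/well, incubated overnight, then dosed with compound plus 1 uM retinol (final). After 6 hr at 37 C, viability read by CellTiter-Glo ATP luminescence following 30 min at room temperature.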

[3] = qHTS assay to identify small molecule antagonists of the retinoic acid receptor (RAR) signaling pathway (AID 1159552; further: nearly all actives have a fitted effect of over 50% in size)
Procedure, shortened: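 Overnight-plated C3RL4 reporter cells get compound, then retinol to 1 uM final; plates sit 6 hr at 37 C, 5% CO2. A luciferase reagent is added and light output recorded after 30 min at room temperature.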

[4] = qHTS assay to identify small molecule agonists of the retinoic acid receptor (RAR) signaling pathway (AID 1159553); details: C3RL4 RARE luciferase reporter, agonist, 6 h; activation: at 73.3 µM (top of the series)
Procedure, shortened: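 C3RL4 RARE-luciferase cells were seeded at 1,000/well and grown overnight at 37 C, then exposed to compounds for 6 hr at 37 C, 5% CO2. Luciferase reagent was added and luminescence was read after 30 min at room temperature.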

[5] = qHTS assay to identify small molecule antagonists of the estrogen related receptor (ERR) signaling pathway from Tox21 library - cell viability counter screen (AID 1224834); further: nearly all actives have a fitted effect of over 30% in size
Procedure, shortened: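 ERR reporter cells, 2,000 per well, rested 6 h, then exposed to compound in DMSO for 17.5 hours at 37 C. Viability read as fluorescence after 30 min with CellTiter-Fluor.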

[6] = molecular target: Luciferin 4-monooxygenase (Photinus pyralis) (UniProt P08659); assay: qHTS assay to identify small molecule inhibitors of firefly luciferase (AID 1224835); further: nearly all actives have a fitted effect of over 25% in size
Luciferin 4-monooxygenase (Photinus pyralis), sequence (P08659 whole entry, looked up): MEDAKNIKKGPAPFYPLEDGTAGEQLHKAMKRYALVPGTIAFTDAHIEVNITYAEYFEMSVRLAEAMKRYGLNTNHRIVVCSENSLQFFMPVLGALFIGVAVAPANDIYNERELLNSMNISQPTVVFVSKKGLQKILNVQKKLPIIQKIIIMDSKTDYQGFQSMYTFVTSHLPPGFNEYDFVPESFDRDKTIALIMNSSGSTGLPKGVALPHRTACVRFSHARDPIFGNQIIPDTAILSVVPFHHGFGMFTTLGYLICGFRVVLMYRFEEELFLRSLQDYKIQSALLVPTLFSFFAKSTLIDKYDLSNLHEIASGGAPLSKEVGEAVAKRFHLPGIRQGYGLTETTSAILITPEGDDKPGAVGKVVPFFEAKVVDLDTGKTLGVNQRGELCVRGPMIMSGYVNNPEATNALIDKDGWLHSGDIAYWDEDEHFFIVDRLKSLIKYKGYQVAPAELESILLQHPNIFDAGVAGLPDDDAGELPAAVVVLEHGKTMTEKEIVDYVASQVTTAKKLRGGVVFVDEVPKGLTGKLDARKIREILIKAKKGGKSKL
Procedure, shortened: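 Quantitative HTS format; KM concentrations of both substrates. Purified P. pyralis FLuc activity quantified from luminescence images.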

[7] = qHTS assay to identify small molecule agonists of the constitutive androstane receptor (CAR) signaling pathway - cell viability counter screen (AID 1224836); further: nearly all actives have a fitted effect of over 45% in size
Procedure, shortened: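 Fluorescence from CellTiter-Fluor indicates live cells after 23 h exposure. The human hepatoma line expresses hCAR and a CYP2B6-2.2kb reporter. Incubation medium contains 0.75 uM PK11195 (final).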

[8] = qHTS assay to identify small molecule antagonists of the constitutive androstane receptor (CAR) signaling pathway - cell viability counter screen (AID 1224837); further: nearly all actives have a fitted effect of over 45% in size
Procedure, shortened: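 HepG2 cells stably carrying hCAR and CYP2B6-2.2kb reporter, stimulated with 50 nM CITCO and compounds at 15 concentrations for 23 h at 37 C. Viability measured by CellTiter-Fluor fluorescence.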

[9] = molecular target: Nuclear receptor subfamily 1 group I member 3 (Homo sapiens) (UniProt Q14994); assay: qHTS assay to identify small molecule agonists of the constitutive androstane receptor (CAR) signaling pathway (AID 1224839); further: nearly all actives have a fitted effect of over 15% in size
Nuclear receptor subfamily 1 group I member 3 (Homo sapiens), sequence (Q14994 whole entry, looked up): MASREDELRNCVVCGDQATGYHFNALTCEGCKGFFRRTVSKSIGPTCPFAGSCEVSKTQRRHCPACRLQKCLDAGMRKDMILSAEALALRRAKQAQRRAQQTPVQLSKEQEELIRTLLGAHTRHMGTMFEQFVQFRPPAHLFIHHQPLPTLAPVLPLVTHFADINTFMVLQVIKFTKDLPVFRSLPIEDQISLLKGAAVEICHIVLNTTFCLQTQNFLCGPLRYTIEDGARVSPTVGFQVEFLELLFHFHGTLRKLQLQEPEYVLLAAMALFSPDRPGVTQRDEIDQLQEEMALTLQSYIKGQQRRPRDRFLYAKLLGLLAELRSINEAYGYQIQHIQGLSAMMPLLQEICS
Procedure, shortened: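 Stable hCAR/CYP2B6-2.2kb HepG2 line in DMEM with 10% FBS; compounds (15 concentrations) and 0.75 uM PK11195 final, 24 h at 37 C/5% CO2, then ONE-Glo luminescence after 30 min.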

[10] = molecular target: Nuclear receptor subfamily 1 group I member 3 (Homo sapiens) (UniProt Q14994); assay: qHTS assay to identify small molecule antagonists of the constitutive androstane receptor (CAR) signaling pathway (AID 1224838); further: nearly all actives have a fitted effect of over 40% in size
Procedure, shortened: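 HepG2 cells stably carrying hCAR and a CYP2B6-2.2kb luciferase reporter, seeded 4 hrs before compound (15 concentrations). Stimulated with 50 nM CITCO for 24 hr at 37 C. ONE-Glo luminescence read after 30 min at room temperature.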
On the % scale 0 is the no-effect control and ±100 the full control effect.

CCCCCC1CCCC(=O)O1 (stereo not given)
inactive: outcome [1] | outcome [2] | Potency [3] | Potency [4] | Potency [5] | Potency [6] | outcome [7] | Potency [8] | Potency [9]

CC(=O)OC[C@H]1O[C@@H](OC(C)=O)[C@H](OC(C)=O)[C@@H]1OC(C)=O
inactive: outcome [1] | outcome [2] | Potency [3] | Potency [4] | Potency [5] | Potency [6] | outcome [7] | Potency [8] | Potency [9]

CNC(=O)NC
inactive: outcome [1] | outcome [2] | Potency [3] | Potency [4] | Potency [5] | Potency [6] | outcome [7] | Potency [8]

Cc1ccccc1OCC1CO1 (stereo not given)
inactive: outcome [1] | outcome [2] | Potency [3] | Potency [4] | Potency [5] | Potency [6] | outcome [7] | Potency [8]

CC(=O)OC(C)c1ccccc1 (stereo not given)
inactive: outcome [1] | outcome [2] | Potency [3] | Potency [4] | Potency [5] | Potency [6] | outcome [7] | Potency [8] | Potency [10] | Potency [9]

COc1ccc(OC)c(NC(=O)CC(C)=O)c1
inactive: outcome [1] | outcome [2] | Potency [3] | Potency [4] | Potency [5] | Potency [6] | outcome [7] | Potency [8] | Potency [10]

CC(=O)Nc1ccc(C)cc1
inactive: outcome [1] | outcome [2] | Potency [3] | Potency [4] | Potency [5] | Potency [6] | outcome [7] | Potency [8]

CC(=O)OCC(=O)[C@@]1(O)[C@H](OC(C)=O)C[C@H]2[C@@H]3CCC4=CC(=O)C=C[C@]4(C)[C@@]3(F)[C@@H](O)C[C@@]21C
inactive: outcome [1] | outcome [2] | Potency [3] | Potency [4] | Potency [5] | Potency [6] | outcome [7] | Potency [8] | Potency [10] | Potency [9]

C=C[C@@H](C)CCC=C(C)C
inactive: outcome [1] | outcome [2] | Potency [3] | Potency [4] | Potency [5] | Potency [6] | outcome [7] | Potency [8]

CCC(C)(C)C1CCC(=O)CC1
inactive: outcome [1] | outcome [2] | Potency [3] | Potency [4] | Potency [5] | Potency [6] | outcome [7] | Potency [8]

C=COCCOCCOC=C
inactive: outcome [1] | outcome [2] | Potency [3] | Potency [4] | Potency [5] | Potency [6] | outcome [7] | Potency [8] | Potency [10] | Potency [9]

COc1cccc2sc(N)nc12
inactive: outcome [1] | outcome [2] | Potency [3] | Potency [4] | Potency [5] | Potency [6] | outcome [7] | Potency [8] | Potency [10]

O=C(CN1CCN(Cc2ccc3c(c2)OCO3)CC1)N1c2ccccc2Sc2ccccc21
inactive: outcome [1] | outcome [2] | Potency [3] | Potency [4] | Potency [5] | Potency [6] | outcome [7] | Potency [8] | Potency [10]

CCCCCC1Nc2cc(C(F)(F)F)c(S(N)(=O)=O)cc2S(=O)(=O)N1 (stereo not given)
inactive: outcome [1] | outcome [2] | Potency [4] | Potency [5] | Potency [6] | outcome [7] | Potency [8]

CC(=O)OCCCc1ccccc1
inactive: outcome [1] | outcome [2] | Potency [5] | Potency [6] | outcome [7] | Potency [8]

C=C(C)[C@@H]1CC[C@@H](C)C[C@@H]1O
inactive: outcome [1] | outcome [2] | Potency [5] | Potency [6] | outcome [7] | Potency [8]

BrC/C=C/CBr
inactive: activity change, negative = cytotoxicity [1] -1.93% [at 15.8 µM] | activity change, negative = cytotoxicity [2] 3.13% [at 19 µM] | Potency [4] | viability change, negative = cytotoxic [5] 0.661% [at 19 µM] | activity change, negative = inhibition [6] 0.329% [at 23.6 µM] | viability change, negative = cytotoxic [7] 0.935% [at 19 µM] | activity change, negative = cytotoxicity [8] -2.33% [at 19 µM]

CCCCCCCCCCCCC1CO1 (stereo not given)
inactive: outcome [1] | outcome [2] | Potency [4] | Potency [5] | Potency [6] | outcome [7] | Potency [8] | Potency [10] | Potency [9]

C1CCN2C[C@@H]3C[C@@H](CN4CCCC[C@@H]34)[C@H]2C1
inactive: outcome [1] | outcome [2] | Potency [5] | Potency [6] | outcome [7] | Potency [8] | Potency [10]

NS(=O)(=O)c1cc2c(cc1Cl)NC(C(Cl)Cl)NS2(=O)=O (stereo not given)
inactive: outcome [1] | outcome [2] | Potency [3] | Potency [5] | Potency [6] | outcome [7] | Potency [8] | Potency [9]
